Source: PubChem (several laboratories)
Only some compounds are listed: those with a hit (about 3.7% of all), similar ones and a draw of the others.
BoNT F protease – BoNT F light chain protease inhibition; Multiplex microsphere protease cleavage assay, flow cytometry; inhibition, % at 10 µM; actives 0.22% (n = 360,000); in the data active means inhibition above about 35%, passing the limit was not always enough; inconclusive means no clear call, values can overlap the other calls; further: plate controls were buffer without enzyme for full effect and enzyme alone for no effect
BoNT A protease – BoNT A light chain protease inhibition. multiplex microsphere protease substrate cleavage, flow cytometry. inhibition, % at 10 µM. actives 0.17% (n = 360,000); further: plate controls were buffer without enzyme for full effect and enzyme alone for no effect
MazF activator – activators of E. coli MazEF toxin-antitoxin RNase | P0AE70 | FAM/BHQ RNA-DNA oligo cleavage fluorescence, 5 h | activation, % at 20 µM | actives 0.32% (n = 350,000); in the data active means activation above about 50%
Target sequence (P0AE70 whole entry, looked up): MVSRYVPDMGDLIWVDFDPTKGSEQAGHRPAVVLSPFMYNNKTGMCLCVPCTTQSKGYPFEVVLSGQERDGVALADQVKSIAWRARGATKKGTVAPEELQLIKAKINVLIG
Autofluor counter – counter-screen for toxin protease inhibitors: compound fluorescence. fluorescence intensity (no concentration beside the values). compound autofluorescence counterscreen, microsphere flow cytometry; active compounds read high. actives 3.1% (n = 360,000). AID 624483; in the data active means fluorescence intensity above about 16000; inconclusive means no clear call, values can overlap the other calls
Anthrax LF inh2 – inhibitors of Bacillus anthracis lethal factor protease. P15917. multiplex microsphere protease cleavage assay, LF. inhibition, % at 10 µM. actives 0.12% (n = 360,000); further: plate controls were buffer without enzyme for full effect and enzyme alone for no effect
* hit, by the source's call; u = inconclusive; x = no result given. Unless noted, no stated cut-off is given here; in the data, active means inhibition above about 30%; inconclusive means no clear call, values can overlap the other calls; inactive means below that.

SMILES	BoNT F protease	BoNT A protease	MazF activator	Autofluor counter	Anthrax LF inh2
Fc1ccc(NC(=S)N/N=C/c2cccc(Br)c2)c(F)c1	-4	u	0	20663*	0
CCOc1ccccc1NC(=O)c1nnn(CC(=O)Nc2ccc3c(c2)OCO3)c1N	4	-1	-12	4467	-2
CCc1nnc(NC(=O)C2CCCN(c3nc(C)cc(C)n3)C2)s1 (centres undefined)	-1	2	-4	18689*	-1
COc1ccccc1NC(=O)CSc1nnc(CC(=O)Nc2cccc(C(F)(F)F)c2)n1C	-5	-3	11	20559*	-1
COc1ccc(NC(=O)CCc2ccccc2)cc1NC(=O)c1ccco1	-4	-1	-7	19700*	-3
CC/C(=N/Nc1cccc(C)c1)c1cnnc(SC)n1	12	3	287*	2024	2
Cc1cccc(NC(=O)C2CCCN2C(=O)OCC(C)C)c1C (centres undefined)	3	2	2	21398*	-2
CCCOc1ccc(NC(=O)C2CC(=O)N3CCCN=C3S2)cc1 (centres undefined)	0	2	3	23005*	0
Nc1cc2cccnc2cc1Cl	-14	2	1	3740	5
COc1cc(C(c2c(C)[nH][nH]c2=O)c2c(C)[nH][nH]c2=O)ccc1OS(=O)(=O)c1ccccc1	-5	-1	-3	16308*	-4
O=C(CCN1C(=O)c2ccccc2C1=O)Nc1cccc(S(=O)(=O)N2CCCCC2)c1	0	1	-1	u	-21
COc1ccc(N2CC(C(=O)NCCC3=CCCCC3)CC2=O)c(OC)c1 (centres undefined)	u	0	6	u	-1
CCOc1cc(/C=N\NC(=O)c2ccc(C)nc2)cc([N+](=O)[O-])c1O	-6	-2	-3	19947*	-1
O=C(NCCc1ccccc1)C(c1cccs1)N(C(=O)c1csnn1)C1CC1 (centres undefined)	7	u	-8	20245*	-10
Cc1cc(/C=C(\C#N)C(=O)Nc2ccc(F)cc2)c(C)n1-c1ccc(N2CCOCC2)c([N+](=O)[O-])c1	0	0	4	22759*	-6
O=C(NCCN1CCN(Cc2ccccc2Cl)CC1)Nc1ccccc1	1	2	5	23034*	1
CCc1c(C)c(C#N)c2nc3ccccc3n2c1NCCN(C)C	7	7	1	17739*	-7
Cc1ccc(NC(=O)CN2C(=O)COc3ccc(C)cc32)nc1	6	4	6	21570*	-2
O=C1COc2ccccc2C(c2nc3ccccc3[nH]2)N1C1CC1 (centres undefined)	7	2	x	5758	11
CN(C)S(=O)(=O)c1cccc(-c2cn3cc(Cl)ccc3n2)c1	-1	-2	2	17034*	-2
Cc1ccc(C(=O)Nc2cccc(-c3cnc4ccccc4n3)c2)cc1	3	2	5	5719	2
CCCOC(=O)c1ccc(NC(=O)CCOc2ccccc2)cc1	-8	-1	-1	9883	0
COCCn1c(SCC(=O)N(C(C)C)C(C)C)nnc1-c1cc2ccccc2cc1O	-3	u	6	23496*	-3
CC1CC(NC(=O)C2(C)CC2(Cl)Cl)CC(C)(C)C1 (centres undefined)	6	5	1	20800*	-15
CCOc1ccc(N2CC(C(=O)Nc3cccc(C(=O)NC4CC4)c3)CC2=O)cc1 (centres undefined)	-9	-4	2	6822	-7
SMILES	BoNT F protease	BoNT A protease	MazF activator	Autofluor counter	Anthrax LF inh2
CCc1ccc(-c2cc(C(=O)O)c3ccccc3n2)s1	-4	2	2	3662	-11
Cc1ccc(-c2nn3c(C)nnc3c3ccccc23)cc1S(=O)(=O)NCCN1CCOCC1	-6	-6	-3	22118*	-2
O=C(CSc1nnc(-c2ccccn2)n1Cc1ccco1)Nc1ccc2c(c1)OCO2	-3	-1	-3	20585*	-3
Cn1ncc([N+](=O)[O-])c1C(=O)Nc1ccn(Cc2ccccc2F)n1	-2	-3	-6	24402*	-4
Cc1cccc(NC(=O)CSc2ncnc3sc(C)c(C)c23)n1	0	2	-2	5416	-4
CCc1nc2ccc(C(=O)Nc3cccc(OC)c3)cn2c1N(C)Cc1ccc(OC)cc1	-4	0	x	2977	4
COCCNC(=O)C(c1ccco1)N(Cc1ccc(OC)cc1)C(=O)Cn1nnc2ccccc21 (centres undefined)	39*	1	-8	3406	3
CN(C)CCCNS(=O)(=O)c1cc(Cl)ccc1Cl	-3	u	-4	20853*	0
COc1ccc(S(=O)(=O)NC(=O)C2(C)CCN2C(=O)C(C)(C)c2ccccc2)cc1 (centres undefined)	0	0	x	3905	-11
CCN(CC(=O)Nc1c(F)cccc1F)C(=O)c1ccc2ncsc2c1	-311	-181	7	49356*	-42
COc1cccc(CN2CC(C(=O)NCCc3cn4cccnc4n3)CCC2=O)c1 (centres undefined)	-2	0	8	3500	-7
COc1cc(OC)cc(C(=O)NC2CCSC2=O)c1 (centres undefined)	-4	-1	3	17088*	-2
O=S(=O)(c1ccc2c(c1)OCCO2)N1CCC(c2nc3ccc(Cl)cc3[nH]2)CC1	4	4	5	15046	3
Cc1noc(C)c1C(=O)N(C)C[C@@H]1OCc2ccccc2-c2c(n(C)c3ccccc23)C(=O)N([C@H](C)CO)C[C@H]1C	-2	-1	6	3329	-3
CCC(C)NC(=O)CSc1nc2ccsc2c(=O)n1-c1ccc(OC)cc1 (centres undefined)	14	1	7	4915	-3
CCOC(=O)C1CCCN(C(=O)c2ccc3c(=O)n(CCOC)c(=S)[nH]c3c2)C1 (centres undefined)	1	1	0	20489*	-1
O=C(OCc1cn([C@@H]2CN(C(=O)C3CCCCC3)[C@@H](c3ccc(Cl)cc3)C[C@H]2O)nn1)c1ccccc1	-3	0	6	3485	4
COC(=O)C(NC(=O)C(NC(=O)c1ccccc1)C(C)C)C(C)C (centres undefined)	2	1	7	22539*	1
CCCNC(=O)c1cc(S(=O)(=O)N2CCc3ccccc32)ccc1F	-4	-3	0	16850*	0
O=C(CSc1nnc(-c2cccnc2)n1Cc1ccco1)Nc1cccc(O)c1	-4	-1	0	4548	-1
CCc1ccc(-c2nc(CN3CCC(C(=O)NCc4ccccc4OC)CC3)c(C)o2)cc1	-2	u	-7	25156*	1
O=C(O)CSc1c2c(nc3cc(C(=O)Nc4ccc(F)c(Cl)c4)ccc13)CCCC2	-2	0	1	5818	-1
O=C(c1cnc2n(c1=O)CCS2)N1CCCc2ccccc21	4	3	2	22039*	1
CCOC(=O)Nc1ccc(S(=O)(=O)Nc2nccc(C)n2)cc1	u	u	2	u	u
c1ccc(Cn2ccnc2C2OCCO2)cc1	-10	0	8	3663	-4
Oc1ccc(Cl)cc1CNc1ccc(Br)cn1	-5	-3	1	23615*	-7
